The text below walks through data of PubChem BioAssay (NCATS).

A number with no mark means an inactive call. Records with an inconclusive call do not appear. Activity calls are given as the source filed them. Calls follow the shape of the dose curve; as a rule, active = well fitted curve in the direction sought with a large enough effect; inconclusive = small, poorly fitted or top-dose-only effect, or another doubt; inactive = no such curve, though single readings can be large; an effect the other way counts as inactive or inconclusive.

In assay [1] the target is Phospholipid hydroperoxide glutathione peroxidase GPX4 (Homo sapiens) (UniProt P36969). Put plainly: Primary qHTS Assay for Inhibitors of Recombinant Selenoprotein Glutathione Peroxidase 4 (GPX4) (AID 1845192). Also: series mostly up to about 50 µM; nearly all actives have a fitted effect of over 65% in size. The procedure, abridged: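 NADPH consumption, followed by fluorescence at 340/450 nm between 0 and 15 min, reports GPX4 activity via coupled glutathione reductase (100 nM). Enzyme 200 nM was pre-exposed to compound 30 min; 0.5 mM cumene hydroperoxide and 1 mM GSH served as substrates.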

In assay [2] the target is Luciferin 4-monooxygenase (Photinus pyralis) (UniProt P08659). Nature of the assay: Primary firefly luciferase (FLuc) qHTS assay for identification of artifact compounds. (AID 1845220). Also: nearly all actives have a fitted effect of over 60% in size. The procedure, abridged: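 Compounds sat 15 min at room temperature with 10 uM luciferin and 10 uM ATP (pH 7.6 Tris acetate). Firefly luciferase (10 nM final) was then added, and luminescence was read 5 min later. Data normalized to no-enzyme and DMSO controls were Hill-fitted.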
In general terms: Quantitative high-throughput screening tests each substance at several concentrations.

Assay [3] is described as follows: Primary fluorescence-based thiol-reactive (MSTI) qHTS assay for identification of artifact compounds. (AID 1845221). Also: nearly all actives have a fitted effect of over 65% in size. Also: potency is read from the fitted curve at half-maximal effect. The procedure, abridged: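 One-hour, room-temperature, dark incubation of compound with 4 uM MSTI in PBS (pH 7.4, 2% DMSO) precedes a fluorescence read at 525 nm excitation, 598 nm emission; Hill-equation fitting yields concentration-response values.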

For assay [4], the system named is Nanoluciferase (engineered Oplophorus gracilirostris luciferase). Put plainly: Primary Nanoluciferase (NLuc) qHTS assay for identification of artifact compounds. (AID 1845222). Also: potency is read from the fitted curve at half-maximal effect. The procedure, abridged:
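Luminescence from secreted NLuc (filtered, 1:55-diluted S16 cell medium) read 5 min after Nano-Glo substrate; compounds preincubated 15 min, RT. Hill fits of inhibition normalized to DMSO and no-enzyme.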

Assay [5] addresses Glutathione peroxidase 1 (Homo sapiens) (UniProt P07203). Put plainly: Primary qHTS Assay for Inhibitors of Recombinant Selenoprotein Glutathione Peroxidase 1 (GPX1) (AID 1845191). Also: nearly all actives have a fitted effect of over 65% in size. Also: potency is read from the fitted curve at half-maximal effect. Summed up:
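10 nM GPX1 + cpd, 30 min RT; start w/ 1 mM GSH, 0.5 mM cumene hydroperoxide, 0.5 mM NADPH, 100 nM GR, 0.01% BSA; buffer 50 mM Tris-HCl pH 7.5, 2 mM EDTA, 150 mM NaCl; Fl 340/450, 0 & 15 min.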

The nature of assay [6]: Primary redox qHTS assay for identification of artifact compounds. (AID 1845223). The procedure, abridged: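 Amplex Red (25 uM) and HRP (250 mU/mL) in HBSS, with compounds for 15 min, then 250 uM DTT for 30 min, room temperature, dark. Fluorescence 525/598 nm read; normalized to DMSO and 10 uM DA3003; Hill fit.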

Chain of Glutathione peroxidase 1 (Homo sapiens) (P07203 whole entry, looked up): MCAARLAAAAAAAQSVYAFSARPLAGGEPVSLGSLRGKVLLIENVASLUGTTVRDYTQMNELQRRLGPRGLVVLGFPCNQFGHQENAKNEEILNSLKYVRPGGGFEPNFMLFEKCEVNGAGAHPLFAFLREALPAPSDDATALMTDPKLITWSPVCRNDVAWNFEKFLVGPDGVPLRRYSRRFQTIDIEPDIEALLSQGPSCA
Chain of Phospholipid hydroperoxide glutathione peroxidase GPX4 (Homo sapiens) (P36969 whole entry, looked up): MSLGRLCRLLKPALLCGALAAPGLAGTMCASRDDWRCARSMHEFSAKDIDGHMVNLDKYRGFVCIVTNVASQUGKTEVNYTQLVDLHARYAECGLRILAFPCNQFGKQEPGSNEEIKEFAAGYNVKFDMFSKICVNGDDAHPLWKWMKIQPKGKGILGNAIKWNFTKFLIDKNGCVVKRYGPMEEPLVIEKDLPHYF

As to `CC[C@]1(O)CC2CN(CCc3c([nH]c4ccccc34)[C@@](C(=O)OC)(c3cc4c(cc3OC)N(C=O)[C@H]3[C@@](O)(C(=O)OC)[C@H](OC(C)=O)[C@]5(CC)C=CCN6CC[C@]43[C@@H]65)C2)C1` (stereo partly drawn), the Potency result in assay [1], in assay [2], in assay [3] and in assay [4] was “inactive” in each case.
`CCc1c(-c2ccccc2)c(-c2ccccc2)nn1-c1ccccc1-c1cccc(OCC(=O)O)c1`: the Potency result in assay [5], in assay [2], in assay [3] and in assay [6] was “inactive” in each case. For the same molecule, in assay [4], the Potency is 0.269 µM (active).
As to `C=C(C)C(=O)O[C@H]1CC2=CC(C/C(C)=C\[C@H]3OC(=O)C(=C)[C@H]13)OC2=O` (stereo partly drawn), the Potency result in assay [5], in assay [2], in assay [3], in assay [4] and in assay [6] was “inactive” throughout.
As for `Cc1nc([C@](C)(O)CO)sc1-c1cnc(N)c(O[C@H](C)c2cc(F)ccc2-n2nccn2)c1`, the Potency result in assay [1], in assay [2], in assay [3] and in assay [4] was “inactive” throughout.
As for `C[C@@H]1C[C@@H]2O[C@H]2/C=C\C=C\C(=O)Cc2c(Cl)c(O)cc(O)c2C(=O)O1`, the Potency result in assay [1], in assay [2], in assay [3] and in assay [4] was “inactive” in each case.
As to `CC1=CC2C(CC1OC1OC(CO)C(O)C(O)C1O)C(C)CC(=O)C2C(C)C` (stereo not drawn), the Potency entry in assay [1], in assay [2] and in assay [4] was “inactive” throughout. Further, the Potency in assay [3] is 3.69 µM (active).
For the molecule `O=C(c1ccc(/C=C/c2n[nH]c3ccccc23)cc1)N1CCNCC1`, the Potency entry in assay [5], in assay [3], in assay [4] and in assay [6] was “inactive” throughout.
Regarding `CC(C)CC1NC(=O)C(C)NC(=O)C(CC(C)C)OC(=O)CCCNC1=O` (stereo not drawn), the Potency entry in assay [1], in assay [2], in assay [3] and in assay [4] was “inactive” throughout.
For the molecule `CCOC(=O)C(CCc1ccccc1)NC1CSC(c2cccs2)CN(CC(=O)O)C1=O` (stereo not drawn), the Potency result in assay [1], in assay [2], in assay [3] and in assay [4] was “inactive” throughout.
For the molecule `CC(=O)NCC(=O)N1C2CCC1c1cc(Nc3ncc(C(F)(F)F)c(NC4CCC4)n3)ccc12` (stereo not drawn), the Potency entry in assay [1], in assay [2], in assay [3] and in assay [4] was “inactive” throughout.
Consider `C=CC/C=C\C/C=C\CCCCCCCc1cccc(O)c1C(=O)O`, for which the Potency result in assay [5], in assay [2] and in assay [4] was “inactive” throughout.
With `Nc1nccn2c(C3CCC(C(=O)O)CC3)nc(-c3cc4cccc(Cl)c4[nH]3)c12` (stereo not drawn), the Potency result in assay [5] was “inactive”. Moreover, in assay [3], the Potency is 6.7 µM (active).
Take `C=C1C(=O)O[C@@H]2C/C(C)=C\C(=O)/C=C(\C)[C@@H](OC(=O)/C(C)=C\C)[C@H](O)[C@@H]12`: the Potency result in assay [5], in assay [2], in assay [3], in assay [4] and in assay [6] was “inactive” each time.
Turning to `Cc1cc(C)c2c(N)c(C(=O)NCc3ccc(Cl)cc3)sc2n1`, the Potency entry in assay [5], in assay [2], in assay [3], in assay [4] and in assay [6] was “inactive” each time.
In the case of `COc1cc2c(NC3CCN(CC4CCCCC4)CC3)nc(N3CCCN(C(C)C)CC3)nc2cc1OCCCN1CCCCC1`, the Potency entry in assay [5], in assay [2], in assay [3], in assay [4] and in assay [6] was “inactive” in each case.
`C=C1CCC2C(C)(C)C(O)CCC2(C)C1CCC(C)CCO` (stereo not drawn): the Potency result in assay [1], in assay [2] and in assay [4] was “inactive” in each case. The Potency in assay [3] was 16.5 µM (active).
`Cn1c2ccc(F)cc2c2c(C(=O)N3CCCC3)cn(-c3ccccc3)c(=O)c21`: the Potency in assay [5] is 18 µM (active). Besides, the Potency result in assay [2], in assay [3], in assay [4] and in assay [6] was “inactive” in each case.
Consider `O=C(NCc1ccccn1)Nc1nnc(-c2ccco2)o1`, for which the Potency entry in assay [5], in assay [2], in assay [3], in assay [4] and in assay [6] was “inactive” in each case.
Turning to `CO[C@@H](C)Cn1c(=O)n(C)c2cnc3ccc(-c4cncc(C(C)(C)O)c4)cc3c21`, the Potency entry in assay [5], in assay [2], in assay [3], in assay [4] and in assay [6] was “inactive” each time.
As for `CC1(C)CCC2(C(=O)OC3OC(CO)C(O)C(O)C3O)CCC3(C)C(=CCC4C5(C)CCC(O)C(C)(C(=O)O)C5CCC43C)C2C1O` (stereo not drawn), the Potency result in assay [1], in assay [2], in assay [3] and in assay [4] was “inactive” each time.
In the case of `CN1CCc2nc(C(=O)N[C@@H]3C[C@@H](C(=O)N(C)C)CC[C@@H]3NC(=O)C(=O)Nc3ccc(Cl)cn3)sc2C1`, the Potency result in assay [1], in assay [2], in assay [3] and in assay [4] was “inactive” each time.
Consider `CCC1C(=O)N(C)c2cnc(Nc3ccc(C(=O)NC4CCC(N5CCN(CC6CC6)CC5)CC4)cc3OC)nc2N1C(C)C` (stereo not drawn), for which the Potency result in assay [1], in assay [2], in assay [3] and in assay [4] was “inactive” in each case.
`CC1=C(C(=O)OCc2ccccc2)C(c2ccc(-c3ccccc3)cc2)NC(=O)N1CCCCCC(=O)O` (stereo not drawn): the Potency result in assay [5], in assay [2], in assay [3], in assay [4] and in assay [6] was “inactive” in each case.
Take `CO/N=C(/C(=O)N[C@@H]1C(=O)N2C(C(=O)O)=C(Cn3ccc(=N)n3CCO)CS[C@H]12)c1csc(N)n1`: the Potency in assay [5] was 8.06 µM (active). Besides, the Potency entry in assay [2], in assay [4] and in assay [6] was “inactive” each time.
On to `Nc1ccc(/C=C/C(=O)NCc2cc3cc(-c4ccc(C(=O)N5CCC(F)(F)CC5)cc4)cc(-c4ccc(F)cc4)c3o2)cn1`, for which the Potency result in assay [5], in assay [2], in assay [4] and in assay [6] was “inactive” each time.
For `CC1=C(/C=C/C(C)=C\C=C\C(C)=C/C(=O)O)C(C)(C)CCC1`, the Potency entry in assay [1], in assay [2], in assay [3] and in assay [4] was “inactive” in each case.
For `COc1cc(C2c3cc4c(c(O)c3CC(CO)C2C(=O)O)OCO4)cc(OC)c1O` (stereo not drawn), the Potency result in assay [1], in assay [2] and in assay [4] was “inactive” each time. Besides, the Potency in assay [3] is 10.3 µM (active).
For `Cn1cncc1C(N)(c1ccc(Cl)cc1)c1ccc2c(c1)c(-c1cccc(Cl)c1)cc(=O)n2C` (stereo not drawn), the Potency result in assay [5], in assay [2], in assay [4] and in assay [6] was “inactive” each time.
